Data as given in PubChem BioAssay (NCATS).
Inconclusive results are not listed. The source made the active and inactive calls. Unless noted, the call rests on the fitted dose curve; in most records, active means well fitted curve in the direction sought with a large enough effect; inconclusive means small, poorly fitted or top-dose-only effect, or another doubt; inactive means no such curve, though single readings can be large; an effect the other way counts as inactive or inconclusive.

Columns and labels:
[1] = Cytometric Cell-Based qHTS for Inhibitors of the mTORC1 Signaling Pathway in MEF (Tsc2-/-, p53-/-) Cells (AID 2660);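 further: percent of cells above a phospho-rpS6 to PI ratio cutoff in each well; series mostly up to about 38 µM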
In short: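 Tsc2-/-, p53-/- MEFs (empty vector) exposed to compound 24 h at 37 C, fixed, stained with Alexa-488 anti-phospho-rpS6 Ser235/236 and propidium iodide. Acumen laser scanning; phospho-S6/PI ratio thresholded against 7.5 nM rapamycin, reported as % positive cells.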

[2] = High Content Imaging Cell-Based qHTS for Inhibitors of the mTORC1 Signaling Pathway in MEF (Tsc2-/-, p53-/-) Cells (AID 2666);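 further: percent of cells scored positive for phospho-rpS6 Ser235/236 immunostaining by imaging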; further: potency means the concentration at half of the fitted maximal effect
In short: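 MEF Tsc2-/- p53-/- (empty vector), DMEM/10% FBS; cpd 24 h 37 °C; PFA fix, Alexa-488 p-rpS6 S235/236 Ab, Hoechst; imaged; rapamycin-defined inhibition; % positive cells/well.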

[3] = High Content Imaging Cell-Based qHTS for Inhibitors of the mTORC1 Signaling Pathway in MEF Cells (AID 2667);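 further: Tsc2-/- p53-/- MEFs stably re-expressing wild-type Tsc2 exposed 24 h; series mostly up to about 38 µM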
In short: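 Read-out is the share of phospho-rpS6-positive cells per well, from Hoechst-normalized Alexa-488 Ser235/236 staining imaged on IN Cell. Cells: WT Tsc2-expressing Tsc2-/-, p53-/- MEFs exposed to compound for 24 hrs.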

[4] = Cytometry Cell-Based qHTS for Inhibitors of the mTORC1 Signaling Pathway in MEF cells (AID 2668); further: potency means the concentration at half of the fitted maximal effect
In short: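 In MEFs grown in DMEM + 10% FBS, a 24 hrs compound exposure preceded imaging of phospho-rpS6 Ser235/236 by laser-scanning cytometry.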

[5] = Validation screen for small molecules that induce DNA re-replication in MCF 10A normal breast cells (AID 463097); further: nearly all actives have a fitted effect of over 60% in size; further: potency means the concentration at half of the fitted maximal effect
In short: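 Following 48 hr compound incubation (37 C, 5% CO2), MCF 10A cells receive Hoechst for 40 min at 37 C. Nuclei are then scanned (excitation 405 nm, emission 500-530 nm) for total fluorescence intensity.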

[6] = biological target: DNA polymerase III PolC-type (Bacillus subtilis (strain 168)) (UniProt P13267); experiment: qHTS Validation Assay for the Inhibitors of DNA Replication in Gram-Positive Bacteria (AID 485295);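 further: reconstituted holoenzyme with PolC plus beta clamp SSB and primase; PicoGreen fluorescence of double-stranded DNA made on primed circular M13 template; series mostly up to about 57 µM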
Sequence of DNA polymerase III PolC-type (Bacillus subtilis (strain 168)) (P13267 whole entry, looked up): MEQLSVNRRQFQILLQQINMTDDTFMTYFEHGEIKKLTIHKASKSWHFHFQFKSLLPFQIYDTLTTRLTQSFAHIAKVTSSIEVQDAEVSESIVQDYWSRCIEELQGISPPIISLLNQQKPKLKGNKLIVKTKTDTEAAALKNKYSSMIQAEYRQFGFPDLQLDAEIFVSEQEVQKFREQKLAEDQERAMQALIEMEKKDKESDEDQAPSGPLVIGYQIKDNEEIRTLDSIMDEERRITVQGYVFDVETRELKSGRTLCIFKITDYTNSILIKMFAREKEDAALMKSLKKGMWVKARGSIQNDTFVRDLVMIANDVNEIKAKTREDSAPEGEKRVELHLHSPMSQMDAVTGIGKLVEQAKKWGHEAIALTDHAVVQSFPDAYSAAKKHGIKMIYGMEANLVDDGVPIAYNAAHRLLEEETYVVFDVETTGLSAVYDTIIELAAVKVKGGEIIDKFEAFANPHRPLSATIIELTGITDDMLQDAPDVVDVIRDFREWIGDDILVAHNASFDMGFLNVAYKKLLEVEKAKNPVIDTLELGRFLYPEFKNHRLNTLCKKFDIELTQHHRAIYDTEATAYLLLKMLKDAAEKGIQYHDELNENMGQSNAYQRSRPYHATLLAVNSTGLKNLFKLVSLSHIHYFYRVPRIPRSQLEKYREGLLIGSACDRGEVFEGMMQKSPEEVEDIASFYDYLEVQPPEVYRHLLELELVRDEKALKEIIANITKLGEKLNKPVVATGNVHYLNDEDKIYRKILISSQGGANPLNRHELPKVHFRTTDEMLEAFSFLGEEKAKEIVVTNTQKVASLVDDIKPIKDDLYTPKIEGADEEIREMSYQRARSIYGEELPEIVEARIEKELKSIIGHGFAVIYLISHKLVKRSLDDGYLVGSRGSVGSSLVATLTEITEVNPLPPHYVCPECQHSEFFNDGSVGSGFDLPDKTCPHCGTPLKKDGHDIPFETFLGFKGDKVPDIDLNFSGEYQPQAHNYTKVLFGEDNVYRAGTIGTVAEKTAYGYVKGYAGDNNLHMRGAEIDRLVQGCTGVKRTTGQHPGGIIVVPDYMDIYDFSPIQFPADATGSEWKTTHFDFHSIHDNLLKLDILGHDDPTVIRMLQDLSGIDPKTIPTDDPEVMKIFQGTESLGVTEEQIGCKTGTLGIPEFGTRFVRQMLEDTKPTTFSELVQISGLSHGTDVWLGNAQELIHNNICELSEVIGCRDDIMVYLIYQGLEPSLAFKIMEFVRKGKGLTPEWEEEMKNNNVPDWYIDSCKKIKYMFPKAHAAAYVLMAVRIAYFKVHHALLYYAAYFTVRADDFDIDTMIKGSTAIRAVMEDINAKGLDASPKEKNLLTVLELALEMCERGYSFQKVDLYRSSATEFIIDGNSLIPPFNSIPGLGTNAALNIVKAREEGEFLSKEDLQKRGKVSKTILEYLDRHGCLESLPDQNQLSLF
In short: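 Inhibition of DNA synthesis by the reconstituted PolC holoenzyme, monitored through PicoGreen staining of dsDNA formed from ssM13Gori, dNTPs and NTPs, with compound preincubation and room-temperature reaction.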

[7] = biological target: Tumor susceptibility gene 101 protein (Homo sapiens) (UniProt Q99816); experiment: qHTS Validation Assay for Iinhibitors of HIV-1 Budding by Blocking the Interaction of PTAP/TSG101 (AID 485342; calls by dose curve)
Sequence of Tumor susceptibility gene 101 protein (Homo sapiens) (Q99816 whole entry, looked up, the tested form may be a part): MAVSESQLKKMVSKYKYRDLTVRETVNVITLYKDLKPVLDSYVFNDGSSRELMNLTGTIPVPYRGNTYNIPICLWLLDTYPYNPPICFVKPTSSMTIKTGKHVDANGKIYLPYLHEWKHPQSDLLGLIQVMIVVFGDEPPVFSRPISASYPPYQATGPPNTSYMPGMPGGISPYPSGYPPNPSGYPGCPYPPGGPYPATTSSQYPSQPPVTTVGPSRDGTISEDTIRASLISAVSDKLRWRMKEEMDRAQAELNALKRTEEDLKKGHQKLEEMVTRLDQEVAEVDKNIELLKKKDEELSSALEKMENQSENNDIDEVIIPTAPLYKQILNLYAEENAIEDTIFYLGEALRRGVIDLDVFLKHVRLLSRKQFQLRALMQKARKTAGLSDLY
In short: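 Compound wells held the Tsg101 binding domain (10 uM) and a FITC-conjugated PTAP peptide (50 nM) in buffer at pH 7.5 containing 0.15 M NaCl and 0.01% Tween 20; polarization was recorded after 20 min, r.t.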

[8] = qHTS Validation Assay to Find Inhibitors of Chronic Active B-Cell Receptor Signaling (AID 485345; active means well fitted curve in the direction sought with a large enough effect in the main read-out, with a control signal flat, not every such curve was filed as active)
In short: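 TMD8 ABC-DLBCL cells stably carrying doxycycline-inducible IkappaBalpha–green luciferase fusion plus unfused red luciferase; compounds 46 uM to 3 nM, 4 h at 37C with doxycycline. Corrected green/red luminescence ratio normalized to 10 uM MG-132 and basal cell wells; curves fitted.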

[9] = biological target: Beta-2 adrenergic receptor (Homo sapiens) (UniProt P07550); experiment: qHTS validation assay of beta-arrestin-biased ligands of beta2-adrenergic receptor (AID 485366)
Sequence of Beta-2 adrenergic receptor (Homo sapiens) (P07550 whole entry, looked up): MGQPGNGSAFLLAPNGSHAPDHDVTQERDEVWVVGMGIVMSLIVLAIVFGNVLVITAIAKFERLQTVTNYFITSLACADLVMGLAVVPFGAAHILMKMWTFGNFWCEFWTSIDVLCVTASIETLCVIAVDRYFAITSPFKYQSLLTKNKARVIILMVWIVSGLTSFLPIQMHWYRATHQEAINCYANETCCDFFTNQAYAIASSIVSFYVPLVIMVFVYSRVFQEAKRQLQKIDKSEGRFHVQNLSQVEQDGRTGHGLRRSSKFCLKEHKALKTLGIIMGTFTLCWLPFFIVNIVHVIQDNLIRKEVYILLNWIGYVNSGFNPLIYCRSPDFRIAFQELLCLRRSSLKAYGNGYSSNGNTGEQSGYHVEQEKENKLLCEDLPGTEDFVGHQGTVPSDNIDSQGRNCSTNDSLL
In short: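 qHTS, Tango cells, 1500 cells/well, DMEM + 1% FBS. Cpd 18 hr at 37 degrees C. Luciferin/ATP/CoA detection mix, 15 min RT, luminescence read. %Activity from corrected signal; CRC fit, curve class.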

[10] = biological target: RecQ-like DNA helicase BLM (Homo sapiens) (UniProt P54132); experiment: qHTS Validation Assay for Inhibitors of Bloom's syndrome helicase (BLM) (AID 2364); further: potency means the concentration at half of the fitted maximal effect
Sequence of RecQ-like DNA helicase BLM (Homo sapiens) (P54132 whole entry, looked up): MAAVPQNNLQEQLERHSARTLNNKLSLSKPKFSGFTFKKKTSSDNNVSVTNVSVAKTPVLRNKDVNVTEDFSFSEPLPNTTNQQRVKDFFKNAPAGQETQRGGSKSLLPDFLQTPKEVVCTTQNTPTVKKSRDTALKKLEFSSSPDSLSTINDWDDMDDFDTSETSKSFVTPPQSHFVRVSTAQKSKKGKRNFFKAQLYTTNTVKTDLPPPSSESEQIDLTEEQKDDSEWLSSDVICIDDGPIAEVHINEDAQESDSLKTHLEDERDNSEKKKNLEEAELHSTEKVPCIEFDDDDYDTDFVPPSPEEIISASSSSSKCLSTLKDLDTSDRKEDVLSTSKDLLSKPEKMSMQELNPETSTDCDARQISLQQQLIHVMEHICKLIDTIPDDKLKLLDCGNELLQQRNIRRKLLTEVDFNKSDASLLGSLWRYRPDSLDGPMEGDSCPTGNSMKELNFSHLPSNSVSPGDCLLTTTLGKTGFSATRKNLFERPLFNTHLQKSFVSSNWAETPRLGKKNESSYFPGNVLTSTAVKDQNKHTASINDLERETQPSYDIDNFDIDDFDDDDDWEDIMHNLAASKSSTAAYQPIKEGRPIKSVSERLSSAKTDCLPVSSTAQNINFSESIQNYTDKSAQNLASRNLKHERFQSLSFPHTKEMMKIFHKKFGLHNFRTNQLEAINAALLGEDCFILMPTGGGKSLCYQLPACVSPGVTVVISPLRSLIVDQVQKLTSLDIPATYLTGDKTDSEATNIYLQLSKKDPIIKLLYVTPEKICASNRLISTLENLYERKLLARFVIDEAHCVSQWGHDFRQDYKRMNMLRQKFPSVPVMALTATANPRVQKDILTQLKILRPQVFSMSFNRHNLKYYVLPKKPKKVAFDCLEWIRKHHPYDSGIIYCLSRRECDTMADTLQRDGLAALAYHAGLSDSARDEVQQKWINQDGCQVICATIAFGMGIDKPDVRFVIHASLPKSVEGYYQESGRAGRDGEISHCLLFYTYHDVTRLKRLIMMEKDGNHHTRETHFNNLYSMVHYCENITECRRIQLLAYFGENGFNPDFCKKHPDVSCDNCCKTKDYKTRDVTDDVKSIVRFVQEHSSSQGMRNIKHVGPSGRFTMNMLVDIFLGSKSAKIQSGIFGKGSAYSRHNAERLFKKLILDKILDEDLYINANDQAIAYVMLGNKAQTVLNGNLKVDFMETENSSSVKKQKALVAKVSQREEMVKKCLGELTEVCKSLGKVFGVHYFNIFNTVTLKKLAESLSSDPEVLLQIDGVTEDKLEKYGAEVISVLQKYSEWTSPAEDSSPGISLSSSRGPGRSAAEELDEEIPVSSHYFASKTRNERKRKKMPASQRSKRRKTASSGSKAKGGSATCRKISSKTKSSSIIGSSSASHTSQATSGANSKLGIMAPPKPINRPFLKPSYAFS
In short: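 50 nM BLM preincubated 15 min at room temperature with compound in pH 8.0 Tris buffer containing 2.5 ug/ml poly(dI-dC); started with 200 nM TAMRA/BHQ-2 forked duplex and 2 mM ATP (final). Unwinding read as TAMRA fluorescence increase, two reads 2 h apart.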

Measured: Potency

NC(N)=Nc1nc(CSCC/C(N)=N/S(N)(=O)=O)cs1
inactive: [1] | [2] | [3] | [4] | [5] | [6] | [7] | [8] | [9]

COc1ccc(Cc2nccc3cc(OC)c(OC)cc23)cc1OC
inactive: [1] | [2] | [3] | [4] | [6] | [7] | [9]

O=c1c(-c2ccc(O)cc2)coc2cc(O)ccc12
inactive: [1] | [2] | [3] | [4] | [5] | [6] | [7] | [9]

CCCCC1C(=O)N(c2ccccc2)N(c2ccccc2)C1=O
inactive: [1] | [2] | [3] | [4] | [5] | [6] | [7] | [8] | [9]

CC1=C(/C=C/C(C)=C/C=C/C(C)=C/C(=O)Nc2ccc(O)cc2)C(C)(C)CCC1
inactive: [6] | [7] | [9]
active: [4] 18.5 µM

CCN(CC)C(=O)c1ccc(O)c(OC)c1
inactive: [1] | [2] | [3] | [4] | [5] | [6] | [7] | [8] | [9]

Cc1cccc(C)c1OCC(C)N (stereo unspecified)
inactive: [10] | [1] | [2] | [3] | [4] | [5] | [6] | [7] | [8] | [9]

CCCCCN(C)CCC(O)(P(=O)(O)O)P(=O)(O)O
inactive: [1] | [2] | [3] | [4] | [6] | [7] | [8] | [9]

CCn1cc(C(=O)O)c(=O)c2ccc(C)nc21
inactive: [1] | [2] | [3] | [4] | [6] | [7] | [8] | [9]

CN(C)CCC(c1ccccc1)c1ccccn1 (stereo unspecified)
inactive: [10] | [1] | [2] | [3] | [4] | [5] | [6] | [7] | [8] | [9]

CC(C)(C)c1ccc(C(O)CCCN2CCC(C(O)(c3ccccc3)c3ccccc3)CC2)cc1 (stereo unspecified)
inactive: [6] | [7] | [8] | [9]
active: [2] 18.5 µM | [4] 7.36 µM | [5] 11.2 µM

CCN(CC)CCOC(=O)c1ccc(N)cc1
inactive: [1] | [2] | [3] | [4] | [5] | [6] | [7] | [8] | [9]

CC1(C)CCC2=C(O1)c1ccccc1C(=O)C2=O
inactive: [2] | [3] | [6] | [7] | [9]
active: [10] 25.1 µM

COc1ccccc1N1CCN(CCCNc2cc(=O)n(C)c(=O)n2C)CC1
inactive: [1] | [2] | [3] | [4] | [5] | [6] | [7] | [8] | [9]

CC(=O)N[C@@H](CS)C(=O)O
inactive: [1] | [2] | [3] | [4] | [5] | [6] | [7] | [8] | [9]

C[N+](C)(C)CCCCCC[N+](C)(C)C
inactive: [10] | [1] | [2] | [3] | [4] | [5] | [6] | [7] | [8] | [9]

Clc1ccc(C(c2ccc(Cl)cc2)n2cc[n+](CC(OCc3ccc(Cl)cc3Cl)c3ccc(Cl)cc3Cl)c2)cc1 (stereo unspecified)
inactive: [2] | [6] | [7] | [8] | [9]

CC(C)OC(=O)C(C)(C)Oc1ccc(C(=O)c2ccc(Cl)cc2)cc1
inactive: [1] | [2] | [3] | [5] | [6] | [7] | [9]

CCCNC(=O)NS(=O)(=O)c1ccc(Cl)cc1
inactive: [10] | [1] | [2] | [3] | [4] | [5] | [6] | [7] | [8] | [9]

COC(=O)[C@@H]1[C@H]2C[C@H]3c4[nH]c5ccccc5c4CCN3C[C@@H]2CC[C@@H]1O
inactive: [10] | [1] | [2] | [3] | [5] | [6] | [7] | [9]

NCCS
inactive: [1] | [2] | [3] | [4] | [5] | [6] | [7] | [8] | [9]

O=C(O)CCc1nc(-c2ccccc2)c(-c2ccccc2)o1
inactive: [10] | [1] | [2] | [3] | [4] | [5] | [6] | [7] | [8] | [9]

CCN(CC)CCNC(=O)c1ccc(N)cc1
inactive: [1] | [2] | [3] | [4] | [5] | [6] | [7] | [8] | [9]

O=C1NC(=O)C(c2ccccc2)(c2ccccc2)N1
inactive: [1] | [2] | [3] | [4] | [5] | [6] | [7] | [8] | [9]

O=c1cc(-c2ccc(O)cc2)oc2cc(O)cc(O)c12
inactive: [10] | [1] | [2] | [3] | [4] | [6] | [7] | [9]

O=C1NCC2(CCN(CCc3ccccc3)CC2)O1
inactive: [1] | [2] | [3] | [4] | [5] | [6] | [7] | [8] | [9]

CC(C)NCC(O)COc1cccc2[nH]ccc12 (stereo unspecified)
inactive: [1] | [2] | [3] | [4] | [5] | [6] | [7] | [8] | [9]

CC(=O)CCCCn1c(=O)c2c(ncn2C)n(C)c1=O
inactive: [10] | [1] | [2] | [3] | [4] | [5] | [6] | [7] | [8] | [9]

O=C(NCCN1CCOCC1)c1ccc(Cl)cc1
inactive: [1] | [2] | [3] | [4] | [6] | [7] | [8] | [9]

CC(=O)c1ccc(S(=O)(=O)NC(=O)NC2CCCCC2)cc1
inactive: [1] | [2] | [3] | [4] | [5] | [6] | [7] | [8] | [9]

CC/C(=C(\c1ccccc1)c1ccc(OCCN(C)C)cc1)c1ccccc1
inactive: [7]
active: [5] 17.8 µM

CC(=O)O[C@]1(C(C)=O)CC[C@H]2[C@@H]3C=C(Cl)C4=CC(=O)[C@@H]5C[C@@H]5[C@]4(C)[C@H]3CC[C@@]21C
inactive: [1] | [2] | [3] | [4] | [6] | [7] | [8] | [9]

COc1cccc(-c2cc(=O)c3ccccc3o2)c1N
inactive: [1] | [2] | [3] | [4] | [6] | [7] | [8] | [9]

CCN1CCC[C@H]1CNC(=O)c1cc(S(N)(=O)=O)ccc1OC
inactive: [1] | [2] | [3] | [4] | [5] | [6] | [7] | [8] | [9]

Clc1ccc(Cn2c(CN3CCCC3)nc3ccccc32)cc1
inactive: [1] | [2] | [3] | [4] | [5] | [6] | [7] | [8] | [9]

C[N+](C)(C)CC(=O)O
inactive: [1] | [2] | [3] | [4] | [6] | [7] | [8] | [9]
